The results in this text go back to PubChem BioAssay (EPA / NIEHS).

Inconclusive results are not listed. Active and inactive are the calls of the source. How the source made its calls, unless noted: active means hit-call score of the fitted dose curve at least 0.9, where 1 is the maximum; inactive means score below 0.9.

Assay [1] addresses human Thyroid Receptor alpha (THRa1), THRA (gene 7067) (UniProt P10827). As to the kind of experiment: ATG_THRa1_TRANS: Attagene TRANS-FACTORIAL HepG2 Assay for human Thyroid Receptor alpha (THRa1) (AID 2283014; active means hit-call score of the fitted dose curve at least 0.9, where 1 is the maximum). The method, boiled down:
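Transcripts from GAL4-UAS-driven reporters, measured after 24 h compound exposure by RT-PCR plus capillary electrophoresis of 6-FAM-labeled fragments, were fitted for gain of signal relative to DMSO. Cells: transiently transfected HepG2 expressing NR-Gal4 chimeras.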

Assay [2] addresses human Vitamin D Receptor (VDR), VDR (gene 7421) (UniProt P11473). The assay can be described thus: ATG_VDR_TRANS: Attagene TRANS-FACTORIAL HepG2 Assay for human Vitamin D Receptor (VDR) (AID 2283022; active means hit-call score of the fitted dose curve at least 0.9, where 1 is the maximum). The method in brief: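 Transactivation by an exogenous VDR-Gal4 chimera in transiently transfected HepG2 cells was measured as reporter transcript level 24 hours after chemical treatment. RT-PCR products were analysed by capillary electrophoresis and fitted in the positive direction relative to DMSO.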

Assay [3] deals with human Retinoid X Receptor beta (RXRb), RXRB (gene 6257) (UniProt P28702). As to the kind of experiment: ATG_RXRb_TRANS: Attagene TRANS-FACTORIAL HepG2 Assay for human Retinoid X Receptor beta (RXRb) (AID 2283013; active means hit-call score of the fitted dose curve at least 0.9, where 1 is the maximum). The method in brief: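 Multiplexed TRANS reporter assay in HepG2; 24 h dosing; reporter mRNA by RT-PCR/CE fluorescence; gain-of-signal relative to DMSO.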
Read-out in assay [4]: E-selectin (Homo sapiens) (UniProt P16581)
The assay can be described thus: BSK_3C_Eselectin: BioMAP Diversity Plus: 3C Assay for Eselectin Biomarker Activity (AID 2283015).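 On outcome: cell surface E-selectin protein quantified by ELISA 24 h after dosing.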 As to conditions: primary human endothelial cells (HUVEC); actives raise or lower the signal. The method in brief:
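E-selectin ELISA readout, fitted bidirectionally relative to DMSO, taken 24 h post-dosing in HUVEC cultures of the 3C system. Overt cytotoxicity tracked with sulforhodamine B staining of parallel wells.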

Read-out in assay [5]: Interleukin-1 alpha (IL1a), IL1A (gene 3552)
As to the kind of experiment: BSK_BE3C_IL1a: BioMAP Diversity Plus: BE3C Assay for Interleukin-1 alpha (IL1a) Biomarker Activity (AID 2283016). Conditions: primary human bronchial epithelial cells; actives raise or lower the signal. The method in brief: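 Cultures of primary human bronchial epithelial cells receive test chemical. After 24 h, IL-1a is quantified by ELISA, while parallel wells are fixed in TCA and SRB-stained for total protein. Changes in either direction are fitted relative to DMSO.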

Read-out in assay [6]: Monocyte Chemoattractant Protein-1 (MCP1), CCL2 (gene 6347)
The assay can be described thus: BSK_3C_MCP1: BioMAP Diversity Plus: 3C Assay for Monocyte Chemoattractant Protein-1 (MCP1) Biomarker Activity (AID 2283017). Conditions: primary human endothelial cells (HUVEC); actives raise or lower the signal. The method, boiled down:
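MCP-1 was measured by ELISA 24 h after dosing in primary HUVEC 3C cultures and fitted in both directions relative to DMSO; cytotoxicity was checked by SRB total-protein staining in parallel wells.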

Read-out in assay [7]: Monocyte Chemoattractant Protein-1 (MCP1), CCL2 (gene 6347)
As to the kind of experiment: BSK_4H_MCP1: BioMAP Diversity Plus: 4H Assay for Monocyte Chemoattractant Protein-1 (MCP1) Biomarker Activity (AID 2283018). Conditions: primary human endothelial cells (HUVEC); actives raise or lower the signal. The method in brief: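 Readout: MCP-1 ELISA on compound-treated HUVEC, sampled 24 h post-dosing. Baseline and negative control DMSO; bidirectional fit. Overt toxicity checked alongside by sulforhodamine B protein staining at time of biomarker measurement.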

Read-out in assay [8]: Human Leukocyte Antigen - DR isotype (HLADR), HLA-DRA (gene 3122)
As to the kind of experiment: BSK_3C_HLADR: BioMAP Diversity Plus: 3C Assay for Human Leukocyte Antigen - DR isotype (HLADR) Biomarker Activity (AID 2283019).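 On outcome: ELISA of cell-surface HLA-DR on HUVEC 24 h after dosing.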 As to conditions: primary human endothelial cells (HUVEC); actives raise or lower the signal. The method, boiled down:
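Bidirectional fitting against DMSO was applied to the HLA-DR ELISA signal from human umbilical vein endothelial cells, 24 h post-dose. Cytotoxicity came from parallel SRB total-protein staining; 3C proliferation was counted by SRB at 48 h.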

Read-out in assay [9]: Interleukin-8 (IL8), CXCL8 (gene 3576)
The assay can be described thus: BSK_3C_IL8: BioMAP Diversity Plus: 3C Assay for Interleukin-8 (IL8) Biomarker Activity (AID 2283020). Conditions: primary human endothelial cells (HUVEC); actives raise or lower the signal. The method in brief:
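Human vascular endothelial cells (umbilical vein) in the 3C system; IL-8 level detected by ELISA at 24 h post-dose, with DMSO as baseline.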

Read-out in assay [10]: Monokine induced gamma interferon (MIG), CXCL9 (gene 4283)
The assay can be described thus: BSK_3C_MIG: BioMAP Diversity Plus: 3C Assay for Monokine induced gamma interferon (MIG) Biomarker Activity (AID 2283021). As to conditions: primary human endothelial cells (HUVEC); actives raise or lower the signal. The method, boiled down: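 After 24 h of treatment, human umbilical vein endothelial cultures (3C system) had their MIG biomarker level determined by ELISA, with DMSO serving as negative control.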

Assay [11] is described as follows: BSK_3C_SRB: Viability Assessment in the BioMAP Diversity Plus: 3C Assay (AID 2283023).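 Further: fitted both ways against DMSO so a hit may be signal rise or drop.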 Conditions: primary human endothelial cells (HUVEC). The method, boiled down:
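Cytotoxicity readout in parallel HUVEC 3C cultures: after 24 h compound exposure, cells fixed with 10% TCA, stained with 0.1% SRB and read at 560 nm. Gain or loss relative to DMSO fitted.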

Read-out in assay [12]: Matrix Metallopeptidase 1 (MMP1), MMP1 (gene 4312)
As to the kind of experiment: BSK_BE3C_MMP1: BioMAP Diversity Plus: BE3C Assay for Matrix Metallopeptidase 1 (MMP1) Biomarker Activity (AID 2283024). As to conditions: primary human bronchial epithelial cells; actives raise or lower the signal. The method in brief:
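Dose cells, wait 24 h, run MMP1 ELISA; cells are human bronchial epithelial primaries. Both increases and decreases relative to DMSO counted.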

Assay [13] is described as follows: BSK_3C_Vis: BioMAP Diversity Plus: 3C Assay for Morphology Visualization (AID 2283025).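 Further: fitted both ways so gain or loss versus DMSO counts.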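 On AC50: light microscopy image of cell morphology used as background control.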 Conditions: primary human endothelial cells (HUVEC). The method in brief:
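Endothelial cells from human umbilical vein were treated with test chemicals for 24 h and inspected by light microscopy for changes in cell conformation.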

Read-out in assay [14]: Pselectin, SELP (gene 6403)
As to the kind of experiment: BSK_4H_Pselectin: BioMAP Diversity Plus: 4H Assay for Pselectin Biomarker Activity (AID 2283026). Conditions: primary human endothelial cells (HUVEC); actives raise or lower the signal. The method in brief:
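Human vascular endothelium from umbilical vein; P-selectin measured by ELISA at 24 h post-dose, with cytotoxicity checked by sulforhodamine B total-protein staining in parallel cultures (0.1% SRB after 10% TCA fixation, read at 560 nm).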

Assay [15] in a line: BSK_4H_SRB: Viability Assessment in the BioMAP Diversity Plus: 4H Assay (AID 2283027).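 Further: cells exposed to compound for 24 h before staining.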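 On AC50: curves fitted both ways versus DMSO so AC50 may be loss or gain.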 Conditions: primary human endothelial cells (HUVEC). The method in brief:
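Absorbance at 560 nm of SRB-stained total protein served as the viability read-out in confluent primary human umbilical vein endothelium 24 h after chemical treatment. Curves were fitted bidirectionally against DMSO as negative control.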

A short description of assay [16]: BSK_BE3C_SRB: Viability Assessment in the BioMAP Diversity Plus: BE3C Assay (AID 2283028).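 On AC50: fitted both ways so AC50 may mark signal gain or loss versus DMSO.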 Conditions: primary human bronchial epithelial cells. The method in brief:
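Cytotoxicity read-out: SRB (0.1%) staining of TCA-fixed (10%) human lung bronchial epithelial cells, absorbance 560 nm, 24 h post-dosing. Curves fitted both directions relative to DMSO.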

Read-out in assay [17]: Thrombomodulin, THBD (gene 7056)
As to the kind of experiment: BSK_3C_Thrombomodulin: BioMAP Diversity Plus: 3C Assay for Thrombomodulin Biomarker Activity (AID 2283029). As to conditions: primary human endothelial cells (HUVEC); actives raise or lower the signal. The method, boiled down: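 Thrombomodulin ELISA, human primary HUVEC, 24 h post-dose; data fitted in both directions relative to DMSO.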

Read-out in assay [18]: Urokinase-type plasminogen activator receptor (uPAR), PLAUR (gene 5329)
The assay can be described thus: BSK_4H_uPAR: BioMAP Diversity Plus: 4H Assay for Urokinase-type plasminogen activator receptor (uPAR) Biomarker Activity (AID 2283030). Conditions: primary human endothelial cells (HUVEC); actives raise or lower the signal. The method, boiled down: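 uPAR level read by ELISA on HUVEC cultures (BioMAP 4H) 24 h post-dosing, analyzed for gain or loss relative to DMSO. Parallel SRB staining assessed overt cytotoxicity.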

Sequence of human Vitamin D Receptor (VDR), VDR (gene 7421) (P11473 whole entry, looked up, the tested form may be a part): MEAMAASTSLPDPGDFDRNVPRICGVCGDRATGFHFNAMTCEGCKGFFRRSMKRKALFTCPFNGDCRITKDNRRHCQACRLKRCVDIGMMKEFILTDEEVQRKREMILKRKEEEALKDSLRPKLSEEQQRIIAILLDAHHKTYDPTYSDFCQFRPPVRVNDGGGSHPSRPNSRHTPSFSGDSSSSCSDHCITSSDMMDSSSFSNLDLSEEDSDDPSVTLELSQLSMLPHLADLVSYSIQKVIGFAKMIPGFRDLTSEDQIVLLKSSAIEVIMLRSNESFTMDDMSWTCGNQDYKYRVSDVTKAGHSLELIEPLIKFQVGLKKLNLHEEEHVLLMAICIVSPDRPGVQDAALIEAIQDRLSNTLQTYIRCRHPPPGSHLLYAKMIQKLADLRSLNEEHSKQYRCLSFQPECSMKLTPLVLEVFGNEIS
Sequence of human Thyroid Receptor alpha (THRa1), THRA (gene 7067) (P10827 whole entry, looked up, the tested form may be a part): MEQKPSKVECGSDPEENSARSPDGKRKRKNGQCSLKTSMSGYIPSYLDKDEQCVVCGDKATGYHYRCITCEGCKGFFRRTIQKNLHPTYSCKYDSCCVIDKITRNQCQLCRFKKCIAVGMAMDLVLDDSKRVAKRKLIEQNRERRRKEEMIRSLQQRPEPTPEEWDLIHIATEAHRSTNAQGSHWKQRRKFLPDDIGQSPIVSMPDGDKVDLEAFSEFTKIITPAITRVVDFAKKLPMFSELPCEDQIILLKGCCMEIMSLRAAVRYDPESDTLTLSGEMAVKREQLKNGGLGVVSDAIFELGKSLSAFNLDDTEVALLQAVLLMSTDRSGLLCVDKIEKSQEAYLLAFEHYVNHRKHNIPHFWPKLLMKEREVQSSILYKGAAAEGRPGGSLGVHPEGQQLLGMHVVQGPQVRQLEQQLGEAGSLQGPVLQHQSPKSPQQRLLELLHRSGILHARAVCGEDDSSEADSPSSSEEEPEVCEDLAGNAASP
Sequence of human Retinoid X Receptor beta (RXRb), RXRB (gene 6257) (P28702 whole entry, looked up): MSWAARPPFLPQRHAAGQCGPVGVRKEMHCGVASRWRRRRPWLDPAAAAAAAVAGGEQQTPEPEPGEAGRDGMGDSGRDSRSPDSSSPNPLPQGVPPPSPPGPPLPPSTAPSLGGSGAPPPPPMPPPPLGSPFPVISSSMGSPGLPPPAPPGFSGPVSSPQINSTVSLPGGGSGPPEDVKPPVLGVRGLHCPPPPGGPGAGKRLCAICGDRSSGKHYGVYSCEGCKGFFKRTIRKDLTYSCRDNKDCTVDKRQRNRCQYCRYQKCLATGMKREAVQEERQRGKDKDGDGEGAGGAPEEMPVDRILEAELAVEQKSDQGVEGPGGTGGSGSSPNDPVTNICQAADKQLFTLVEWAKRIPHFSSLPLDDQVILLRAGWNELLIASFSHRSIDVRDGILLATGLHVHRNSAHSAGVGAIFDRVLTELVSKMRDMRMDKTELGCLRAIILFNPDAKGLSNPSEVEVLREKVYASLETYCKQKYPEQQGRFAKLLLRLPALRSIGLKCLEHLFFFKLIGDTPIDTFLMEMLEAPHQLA
Sequence of E-selectin (Homo sapiens) (P16581 whole entry, looked up): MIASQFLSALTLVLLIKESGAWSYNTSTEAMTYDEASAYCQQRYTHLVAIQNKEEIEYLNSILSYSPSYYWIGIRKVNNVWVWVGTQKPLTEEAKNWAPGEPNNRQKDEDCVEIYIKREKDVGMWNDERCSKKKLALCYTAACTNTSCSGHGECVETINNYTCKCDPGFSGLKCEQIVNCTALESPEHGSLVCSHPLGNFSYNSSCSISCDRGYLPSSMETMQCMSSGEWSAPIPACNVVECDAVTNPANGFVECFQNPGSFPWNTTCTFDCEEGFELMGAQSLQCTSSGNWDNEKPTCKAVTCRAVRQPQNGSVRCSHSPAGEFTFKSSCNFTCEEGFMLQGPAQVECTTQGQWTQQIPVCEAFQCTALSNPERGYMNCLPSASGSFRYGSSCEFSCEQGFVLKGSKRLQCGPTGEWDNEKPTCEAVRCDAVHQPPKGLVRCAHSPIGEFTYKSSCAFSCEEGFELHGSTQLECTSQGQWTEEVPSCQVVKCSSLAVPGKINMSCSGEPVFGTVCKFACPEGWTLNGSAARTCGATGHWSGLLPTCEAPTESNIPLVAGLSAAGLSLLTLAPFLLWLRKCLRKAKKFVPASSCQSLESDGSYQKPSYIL

For `CN(C1CCCCC1)C1CCCCC1`, the compound was called inactive in [1] and in assay [2].
For `O=[N+]([O-])c1cc([As](=O)(O)O)ccc1O`, the result in assay [3], in assay [1] and in assay [2] was inactive.
Regarding `COc1ccc([N+](=O)[O-])cc1O`, the compound was classed as inactive in assay [3] and in [1].
As for `CN(N=O)C(N)=O`, the compound was classed as inactive in assay [3], in assay [1] and in [2].
As for `Nc1ccc(-c2ccccc2)cc1`, the result in assay [3] and in assay [1] was inactive.
In the case of `O=C(NC(=O)c1c(F)cccc1F)Nc1ccc(Cl)cc1`, the compound was classed as inactive in assay [3] and in assay [2].
For the compound `CCCCCCCCCCCCN(C)C`, the result in [3], in assay [1], in assay [4], in assay [5], in assay [6] and in assay [7] was inactive. Besides, the result in [8], in assay [9], in [10], in [2], in assay [12] and in assay [13] was inactive. Further, the outcome in [14], in assay [15], in assay [16], in assay [17] and in [18] was inactive. Besides, the AC50 in assay [11] is 20 µM (active).
With `O=C(O)COc1ccc(Cl)cc1`, the compound was called inactive in assay [3], in assay [1] and in assay [2].
Consider `Oc1cc(Cl)c(Cl)cc1Cl`, for which the AC50 in [3] is 151 µM (active); in assay [4], 35.4 µM (active); in assay [6], 33.3 µM (active); in assay [7] it was 20 µM (active); in [8], 16.8 µM (active); in [9] it was 31.7 µM (active). The AC50 is 28.7 µM (active) in assay [11]; 39 µM (active) in assay [13]; 25.6 µM (active) in [14]; 25.5 µM (active) in assay [15]; 27.4 µM (active) in [18]. Also, the result in assay [5], in [10], in assay [12], in assay [16] and in assay [17] was inactive.
As for `N#Cc1cccnc1`, the result in [1], in [4], in assay [5], in assay [7], in [9] and in [10] was inactive. Besides, the result in assay [2], in [11], in [12], in [13], in assay [14] and in [15] was inactive. For the same compound, the result in assay [16], in [17] and in [18] was inactive.
For the compound `CC[N+](CC)(CC)CC`, the compound was called inactive in [3], in assay [1] and in assay [2].
In the case of `Nc1cccnc1`, the outcome in [1] and in [2] was inactive.
Take `C=C(C)[C@@H]1CC=C(C=O)CC1`: the result in assay [2] was inactive.
For the compound `COC(=O)Nc1cccc(OC(=O)Nc2cccc(C)c2)c1`, the compound was classed as inactive in [1].
With `CCCCCCCCCCCCc1cccc(S(=O)(=O)O)c1`, the AC50 is 30 µM (active) in assay [3], 27.2 µM (active) in assay [5], 28.8 µM (active) in assay [12] and 26.9 µM (active) in [16]. In addition, the outcome in assay [4], in assay [6], in [7], in [8], in [9] and in assay [10] was inactive. Moreover, the outcome in [11], in assay [13], in assay [14], in assay [15], in [17] and in assay [18] was inactive.
As for `CC(c1ccccc1)(c1ccc(O)cc1)c1ccc(O)cc1`, the outcome in assay [2] was inactive.
For the compound `CNC(=O)CSP(=O)(OC)OC`, the call in [1] was inactive.
`Clc1cccc(Cl)c1Cl`: the compound was called inactive in [3], in assay [4], in assay [5], in assay [7], in assay [9] and in [10]. Moreover, the compound was called inactive in [2], in assay [11], in assay [12], in [13], in assay [14] and in assay [15]. Also, the outcome in [16], in assay [17] and in assay [18] was inactive.
`CCOP(=O)(OCC)OC(=CCl)c1ccc(Cl)cc1Cl`: the AC50 in [4] was 29.2 µM (active); in assay [6], 35.4 µM (active); in assay [7], 20 µM (active); in [9] it was 3.97 µM (active); in assay [11], 29 µM (active); in assay [13], 37.4 µM (active). Besides, the AC50 in assay [14] was 35.3 µM (active); in assay [15] it was 29.3 µM (active); in assay [18], 30.8 µM (active). For the same compound, the outcome in assay [5], in [10], in [12], in assay [16] and in [17] was inactive.
With `O=C(O)COc1cc(Cl)c(Cl)cc1Cl`, the compound was classed as inactive in assay [3], in assay [4], in assay [5], in assay [6], in [7] and in assay [8]. Also, the result in [9], in assay [10], in assay [11], in assay [12], in assay [13] and in assay [14] was inactive. Also, the result in assay [15], in [16], in [17] and in assay [18] was inactive.
Consider `O=C(NC(=O)c1c(F)cccc1F)Nc1cc(Cl)c(Oc2ncc(C(F)(F)F)cc2Cl)c(Cl)c1`, for which the call in assay [1] was inactive.
For `Cc1cc(SCc2sc(-c3ccc(C(F)(F)F)c(F)c3)nc2C)ccc1OCC(=O)O`, the compound was classed as inactive in assay [3], in assay [1] and in assay [2].
